Measurements taken from PubChem BioAssay (NCATS).
Results filed as inconclusive are left out. Activity calls are given as the source filed them. The call rests on the fitted dose curve; in most records, active means well fitted inhibition curve with a large enough effect; inconclusive means small, poorly fitted or top-dose-only effect; inactive means flat fitted curve, though single readings scatter.

Legend:
Assay in all cases: qHTS profiling for inhibitors of Plasmodium falciparum proliferation (AID 504749); further: nearly all actives have a fitted effect of over 60% in size
Details in all cases: P. falciparum in erythrocytes, SYBR Green DNA, 72 h; series mostly up to 28.7 µM
CP325 = test system: CP325
In short: (§1)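 Fluorescence of SYBR Green-bound parasite DNA, read at 485/535 nm, served as the growth measure. Infected erythrocytes were cultured with compound 72 h; artemisinin (0.29 uM) and DMSO wells defined the normalization range.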

CP329 = test system: CP329
In short: as §1

CP335 = test system: CP335
In short: as §1

DFO2036 = test system: DFO2036
In short: as §1

DIV14 = test system: DIV14
In short: as §1

DIV17 = test system: DIV17
In short: as §1

DIV30 = test system: DIV30
In short: as §1

Dd2 = test system: Dd2
In short: as §1

ECU = test system: ECU
In short: as §1

FAB9 = test system: FAB9
In short: as §1

GB4 = test system: GB4
In short: as §1

HB3 = test system: HB3
In short: as §1

ICS = test system: ICS
In short: as §1

JCK = test system: JCK
In short: as §1

N140 = test system: N140
In short: as §1

P93_24 = test system: P93_24
In short: as §1

P94_40 = test system: P94_40
In short: as §1

PAD = test system: PAD
In short: as §1

PC15 = test system: PC15
In short: as §1

PC26 = test system: PC26
In short: as §1

Measured: Potency

Cn1c(=O)c2c(ncn2CCO)n(C)c1=O
inactive: all assays above

O=C(CCBr)N1CCN(C(=O)CCBr)CC1
inactive: all assays above

CCCCCCCCCCCCCCCCC(C(=O)O)C(O)(CC(=O)O)C(=O)O (stereo not given)
inactive: all assays above

NS(=O)(=O)c1ccc(C(=O)O)cc1
inactive: all assays above

CCc1nnc(NS(=O)(=O)c2ccc(N)cc2)s1
inactive: all assays above

NS(=O)(=O)c1cc2c(cc1C(F)(F)F)NCNS2(=O)=O
inactive: all assays above

O=C(O)Cc1ccc(CCNS(=O)(=O)c2ccc(Cl)cc2)cc1
inactive: all assays above

CCCCCCCC(=O)OCC(COC(=O)CCCCCCC)OC(=O)CCCCCCC
inactive: all assays above

O=C(O)c1ccccc1C(=O)Nc1ccc(S(=O)(=O)Nc2nccs2)cc1
inactive: all assays above

O=C(OOC(=O)c1ccccc1)c1ccccc1
inactive: all assays above

O=c1[nH]c(=O)c2ccccc2o1
inactive: all assays above

CC(C)=CCC/C(C)=C/CO
inactive: all assays above

C=CCNC(N)=S
inactive: all assays above

CN/C(=C\[N+](=O)[O-])NCCSCc1csc(CN(C)C)n1
inactive: all assays above

CC(C)C[C@@H](N)C(=O)O
inactive: all assays above

COc1ccc2cc(CCC(C)=O)ccc2c1
inactive: all assays above

NC(N)=NCCN1CCCCCCC1
inactive: all assays above

O[C@@H]1CO[C@H]2[C@@H]1OC[C@@H]2O
inactive: all assays above

O=C(O)CNC(=O)c1ccccc1I
inactive: all assays above

Cc1c(C)c2c(c(C)c1OC(=O)c1cccnc1)CC[C@@](C)(CCC[C@H](C)CCC[C@H](C)CCCC(C)C)O2
inactive: all assays above

C[C@@H](N)C(=O)O
inactive: all assays above

Cc1cccc(Nc2ccccc2C(=O)O)c1C
inactive: all assays above

OCc1ccc(Cl)cc1Cl
inactive: all assays above

O=C(O)Cc1cn(-c2ccccc2)nc1-c1ccc(Cl)cc1
inactive: all assays above

CCOc1cc(NC(C)=O)ccc1C(=O)OC
inactive: all assays above

CCOC(N)=O
inactive: all assays above

CCOC(=O)[C@H](CCc1ccccc1)N[C@@H](C)C(=O)N1CCC[C@H]1C(=O)O
inactive: all assays above

C[C@@H]1O[C@@H](OC[C@H]2O[C@@H](Oc3c(-c4ccc(O)c(O)c4)oc4cc(O)cc(O)c4c3=O)[C@H](O)[C@@H](O)[C@@H]2O)[C@H](O)[C@H](O)[C@H]1O
inactive: all assays above
